Records with an inconclusive call do not appear. Unmarked numbers belong to inactive results. Calls of active or inactive are those of the source. Calls follow the shape of the dose curve; as a rule, active = well fitted curve in the direction sought with a large enough effect; inconclusive = small, poorly fitted or top-dose-only effect, or another doubt; inactive = no such curve, though single readings can be large; an effect the other way counts as inactive or inconclusive.
Experiments:
[1] = molecular target: Aldehyde dehydrogenase, mitochondrial (Homo sapiens) (UniProt P05091); assay: qHTS for Inhibitors of the Aldehyde Dehydrogenase Family (ALDH2) Primary screen (AID 2061308);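 also: plate controls were vehicle for no effect and reference inhibitor for full effect; nearly all actives have a fitted effect of over 55% in size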
[2] = molecular target: Retinaldehyde dehydrogenase 3 (Homo sapiens) (UniProt P47895); assay: qHTS for Inhibitors of the Aldehyde Dehydrogenase Family (ALDH1A3) Primary screen (AID 2061315);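 also: plate controls were DMSO vehicle for no effect and reference inhibitor for full effect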
[3] = molecular target: Aldehyde dehydrogenase 1A1 (Homo sapiens) (UniProt P00352); assay: qHTS for Inhibitors of the Aldehyde Dehydrogenase Family (ALDH1A1) Confirmatory screens (AID 2061316); also: potency is read from the fitted curve at half-maximal effect; nearly all actives have a fitted effect of over 65% in size
[4] = BET inhibitor-based combinations targeting novel dependencies in MECOM-rearranged (r) AML: SET-2 cell line (AID 2202231); settings: SET-2 AML cells viability, CellTiter-Glo luminescence, 48 h; viability: stronger effect = lower value, concentration not given here; also: nearly all actives have a fitted effect of over 35% in size; also: potency is read from the fitted curve at half-maximal effect;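 as to viability: plate controls were DMSO treated cells for no effect and wells without cells for full effect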
Summary of the method: (§1)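 500 cells/well; 11-pt dose curve; 48 h, standard incubator; CellTiter-Glo luminescence after 15 min RT; DMSO/empty-well normalization; AUC plus Z-AUC (mean-centered within each line).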

[5] = BET inhibitor-based combinations targeting novel dependencies in MECOM-rearranged (r) AML: OCI-AML3 cell line (AID 2202232); settings: Potency: OCI-AML3 viability; also: nearly all actives have a fitted effect of over 35% in size; also: potency is read from the fitted curve at half-maximal effect
Summary of the method: as §1

[6] = BET inhibitor-based combinations targeting novel dependencies in MECOM-rearranged (r) AML: MV-4-11 cell line (AID 2202233); also: nearly all actives have a fitted effect of over 45% in size; also: potency is read from the fitted curve at half-maximal effect
Summary of the method: (§2)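 Cells were plated at 500 per well and exposed to each drug across an 11-point dose range for 48 hr at standard incubator conditions. Viability was read by CellTiter-Glo luminescence, and activity was expressed as AUC and per-cell-line Z-transformed AUC.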

[7] = BET inhibitor-based combinations targeting novel dependencies in MECOM-rearranged (r) AML: HNT-34 cell line (AID 2202234); also: nearly all actives have a fitted effect of over 35% in size; also: potency is read from the fitted curve at half-maximal effect
Summary of the method: as §2

[8] = BET inhibitor-based combinations targeting novel dependencies in MECOM-rearranged (r) AML: UCSD-AML1 cell line (AID 2202235); also: nearly all actives have a fitted effect of over 40% in size; also: potency is read from the fitted curve at half-maximal effect
Summary of the method: as §2

[9] = BET inhibitor-based combinations targeting novel dependencies in MECOM-rearranged (r) AML: AML-191 cell line (AID 2202236; also: nearly all actives have a fitted effect of over 35% in size; also: potency is read from the fitted curve at half-maximal effect)
Summary of the method: as §1

[10] = BET inhibitor-based combinations targeting novel dependencies in MECOM-rearranged (r) AML: AML-194 cell line (AID 2202237; also: nearly all actives have a fitted effect of over 40% in size; also: potency is read from the fitted curve at half-maximal effect)
Summary of the method: as §1

| Compound | Potency [1] | Potency [2] | Potency [3] | Potency [4] | Potency [5] | Potency [6] | Potency [7] | Potency [8] | Potency [9] | Potency [10] | viability [4] |
| --- | --- | --- | --- | --- | --- | --- | --- | --- | --- | --- | --- |
| Fc1ccc(NC(=S)Nc2nnc(-c3ccncc3)s2)cc1C(F)(F)F | inactive | inactive | 5.04 µM (active) |  |  |  |  |  |  |  |  |
| c1nc(NC[C@@H]2CCCO2)c2cc(-c3ccc4c(c3)OCO4)ccc2n1 | inactive | inactive | 20.1 µM (active) |  |  |  |  |  |  |  |  |
| CCC(=O)Nc1cccc(Oc2nc(Nc3ccc(N4CCN(C)CC4)cc3OC)ncc2Cl)c1 | inactive | inactive |  | 20.9 µM (active) | 14.8 µM (active) | 7.42 µM (active) | 11.8 µM (active) | inactive | 18.6 µM (active) | 23.5 µM (active) |  |
| Nc1ccc(C(=O)c2cc3c(ccc4ccccc43)[nH]2)cc1 | inactive | inactive |  | 30.3 µM (active) | 6.79 µM (active) | 3.82 µM (active) | 2.41 µM (active) |  | 1.52 µM (active) | 2.41 µM (active) |  |
| CO[C@H]1C[C@@H]2CC[C@@H](C)[C@@](O)(O2)C(=O)C(=O)N2CCCC[C@H]2C(=O)O[C@H]([C@H](C)C[C@@H]2CC[C@@H](OC(=O)C(C)(CO)CO)[C@H](OC)C2)CC(=O)[C@H](C)/C=C(\C)[C@@H](O)[C@@H](OC)C(=O)[C@H](C)C[C@H](C)/C=C/C=C/C=C/1C | inactive | inactive |  | 0.091 µM (active) |  |  |  |  |  |  |  |
| COc1ccc(-c2ccc3ncc4c(c3c2)n(-c2ccc(N3CCNCC3)c(C(F)(F)F)c2)c(=O)n4C)cn1 | inactive | inactive |  | 0.332 µM (active) | 0.235 µM (active) | 0.105 µM (active) | 0.118 µM (active) | 0.0525 µM (active) | 0.132 µM (active) | 0.118 µM (active) |  |
| COc1cc2ncnc(Nc3cccc(Cl)c3F)c2cc1OC(=O)N1CCN(C)C[C@H]1C | inactive | inactive |  |  | 13.2 µM (active) | 13.2 µM (active) | 16.6 µM (active) | inactive | inactive | inactive | 103% |
| COc1ccccc1-c1cccc(-c2c(O)c3cc(C#N)c(Cl)cc3[nH]c2=O)c1 | inactive | inactive |  |  | inactive | inactive | inactive | inactive | inactive | inactive | 99.8% |
| CN1CCN(C2CCC(n3cc(-c4ccc(Oc5ccccc5)cc4)c4c(N)ncnc43)CC2)CC1 (stereo unspecified) | inactive | inactive |  | 20.9 µM (active) | 13.2 µM (active) | 0.235 µM (active) |  | 7.42 µM (active) | 9.34 µM (active) | 8.33 µM (active) |  |
| O=C(NCc1ccc(S(=O)(=O)c2cccc(C(F)(F)F)c2)cc1)c1cnc2[nH]ncc2c1 | inactive | inactive |  |  | 0.0148 µM (active) | 0.0833 µM (active) | 0.0263 µM (active) | 0.0209 µM (active) | 0.0148 µM (active) | 0.742 µM (active) | 110% |
| O=C(O)C1(Cc2cccc(Nc3nccs3)n2)CCC(Oc2cccc(Cl)c2F)CC1 (stereo unspecified) | inactive | inactive |  | 1.66 µM (active) | 0.662 µM (active) | 1.32 µM (active) | 0.468 µM (active) |  |  |  |  |
| C[C@@H]1COCCN1c1cc(C2(S(C)(=N)=O)CC2)nc(-c2ccnc3[nH]ccc23)n1 (stereo partly specified) | inactive | inactive |  | 2.63 µM (active) | 1.86 µM (active) | 2.35 µM (active) | 4.68 µM (active) |  | 2.63 µM (active) | 5.25 µM (active) |  |
| O=C1Nc2nc(-c3c(O)cccc3OCC3CC3)cc([C@@H]3CCCNC3)c2CO1 | inactive | inactive |  | 20.9 µM (active) | 16.6 µM (active) | 5.9 µM (active) | 18.6 µM (active) |  |  | 18.6 µM (active) |  |
| Cc1nnc(C[C@@H]2C=C(c3ccc(Cl)cc3)c3ccccc3-n3c(C)nnc32)o1 | inactive | inactive |  | 0.662 µM (active) | 0.332 µM (active) | 0.235 µM (active) |  | 2.09 µM (active) | 3.32 µM (active) | 5.25 µM (active) |  |
| O=C(CO)N1CCC(c2[nH]nc(-c3ccc(Cl)cc3)c2-c2ccncn2)CC1 | inactive | inactive |  |  | inactive | inactive | inactive |  | inactive | inactive | 101% |
| C=CC(=O)N1CCC(Oc2cc3c(Nc4ccc(Cl)c(Cl)c4F)ncnc3cc2OC)CC1 | inactive | inactive |  | 20.9 µM (active) | 13.2 µM (active) | 10.5 µM (active) |  |  |  |  |  |
| COCCNCCCn1c(C(=O)CF)c(-c2ccc(C)cc2)c2c(N)ncnc21 | inactive | inactive |  |  | 0.059 µM (active) | 3.32 µM (active) |  | inactive |  | inactive | 101% |
| C[C@H]1[C@H](C)CC[C@]2(C(=O)O)CC[C@]3(C)C(=CC[C@@H]4[C@@]5(C)C[C@@H](O)[C@H](O)[C@@](C)(CO)[C@@H]5CC[C@]43C)[C@H]12 | inactive | inactive |  |  | inactive | inactive | inactive |  | inactive | inactive | 104% |
| C[C@H]1[C@H](O)O[C@@H]2O[C@@]3(C)CC[C@H]4[C@H](C)CC[C@@H]1[C@@]24OO3 | inactive | inactive |  | 1.32 µM (active) | 1.18 µM (active) | 0.662 µM (active) | 1.18 µM (active) | 3.32 µM (active) |  | 4.68 µM (active) |  |
| C=CC(=O)Nc1ccc2ncnc(Nc3cccc(Br)c3)c2c1 | inactive | inactive |  | 26.3 µM (active) | 11.8 µM (active) | 7.42 µM (active) | 9.34 µM (active) | 8.33 µM (active) | 8.33 µM (active) | 11.8 µM (active) |  |
| CCCNC(=O)[C@H]1O[C@@H]1C(=O)N[C@H](C(=O)N1CCC[C@H]1C(=O)OC)C(C)CC (stereo partly specified) | inactive | inactive |  | 26.3 µM (active) | 2.09 µM (active) | 8.33 µM (active) | 23.5 µM (active) |  |  | 10.5 µM (active) |  |
| CCn1cc(-c2ccnc3[nH]c(-c4cccc(CN(C)C)c4)cc23)c(-c2ccc(NC(=O)N(C)C)cc2)n1 | inactive | inactive |  | 16.6 µM (active) | 8.33 µM (active) | 0.186 µM (active) | 3.32 µM (active) | 4.17 µM (active) | 5.25 µM (active) | 5.9 µM (active) |  |
| C=CC(=O)Nc1ccc2ncnc(Nc3ccc(OCc4cccc(F)c4)c(Cl)c3)c2c1 | inactive | inactive |  | 10.5 µM (active) | 5.9 µM (active) | 6.61 µM (active) | 6.61 µM (active) | 7.42 µM (active) |  | 8.33 µM (active) |  |
| Clc1cccc(-c2ccc(-c3nnc(CCCc4ccc5cccnc5n4)o3)cc2)c1 | inactive | inactive |  |  | inactive | inactive |  | inactive | inactive | inactive | 119% |

From PubChem BioAssay (NCATS)
